# In PubChem BioAssay AID1508625 (Wald Lab, School of Medicine, Case Western Reserve …, 2021):
# Assay: enhancers of NK cell killing of ovarian tumor cells, primary screen, imaging, OVCAR3, primary NK cells, calcein-AM imaging (AID 1508625);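 note: compound given to NK cells 16 h before adding targets at 1.5 to 1 ratio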
# Conditions: OVCAR3 lysis by primary NK cells, at 5 µM; z-score: measured here: robust Z-score, single-point normalisation
Structure (SMILES),"corrected activity, negative = more killing [%]",z-score
CCC(C)NC(=O)c1ccc2c(=O)n(Cc3ccccc3OC)c(=S)[nH]c2c1 (stereo unspecified),-7.22,-1.91
COC(=O)c1ccc(COC(=O)c2cc3ccccc3oc2=O)cc1,-2.06,-1.15
CCOc1ccc2nc(SCC(=O)Nc3ccccc3Oc3ccccc3)sc2c1,-3.99,-1.24
CCOc1cccc(C=NN2CCN(Cc3ccccc3)CC2)c1O,-2.77,-1.21
O=C(CCCOc1ccccc1)N1CCN(c2ccccn2)CC1,-1.33,-0.738
COc1ccccc1CNC(=O)c1sc2ncnc(N3CCOCC3)c2c1C,-0.847,-0.308
COc1ccc2cc3cc(C(=O)N(C)c4cc(C)ccc4C)oc3nc2c1,-6.86,-1.68
CC(C)c1ccc(NC(=O)c2cc(S(=O)(=O)N3CCN(c4ccccc4)CC3)ccc2F)cc1,-8.98,-2.42
O=C(O)CSCCC(=O)Nc1ccc(F)cc1,-7.17,-1.93
COc1ccccc1OCC(=O)N=Nc1c(O)[nH]c2c(C)cc(Br)cc12,-2.87,-1.13
CC(C)NCCOCCOc1cccc(Br)c1,-3.24,-1.21
Cc1cccc(OCC(=O)N2CCN(S(C)(=O)=O)CC2)c1,-2.23,-0.994
CCc1ccccc1-n1cnc2cc(C(=O)NCc3ccc(C)cc3)ccc21,-4.47,-1.2
O=C(COc1ccccc1Br)NN=Cc1ccccc1Br,-7.58,-2.41
CCCNS(=O)(=O)c1ccc(F)c(C(=O)Nc2cc(C)ccc2OC)c1,-6,-1.62
Cc1cc(C)c(C=Nc2ccc(-c3ccccc3[N+](=O)[O-])cc2)c(C)c1,-4.49,-1.91
CC(C)(C)c1ccc(C(=O)CC2(O)C(=O)Nc3ccc(Cl)cc32)cc1 (stereo unspecified),-2.41,-0.898
FC(F)(F)c1ccc(Oc2cccc(C(F)(F)F)c2)nc1,-1.98,-1.1
O=C1C2C3C=CC(CC3)C2C(=O)N1c1ccccc1[N+](=O)[O-] (stereo unspecified),-2.44,-1.04
Cc1c(C(=O)Oc2cccc3ccccc23)cccc1[N+](=O)[O-],-7.35,-2.77
CCOC(=O)Cc1ccc(N(Cc2cccs2)S(=O)(=O)c2ccc([N+](=O)[O-])cc2)cc1,-7.32,-1.98
CC(=O)OC1CC(C)N(C(=O)c2ccccc2)c2ccc(C)cc21 (stereo unspecified),-5.57,-1.73

Structure (SMILES),"corrected activity, negative = more killing [%]",z-score
CC1(C)CC(c2csc(N)n2)CCO1 (stereo unspecified),-2.99,-1.14
COc1ccc2c(c1OC)C(=O)OC2CC(=O)c1ccc(C)cc1 (stereo unspecified),-8.12,-1.71
CCOc1ccc(S(=O)(=O)Nc2ccc(OC(F)(F)F)cc2)c2cccnc12,-1.89,-0.602
CCC1=NN(C(=O)c2cccc(Cl)c2)C(O)(C(F)(F)F)C1 (stereo unspecified),-2.2,-0.839
Cc1ccc(C)c(NC(=O)c2ccc(-c3ccccc3)cc2)c1,-4.26,-1.81
COc1cc(C(=S)N2CCCCC2)cc(OC)c1OC(=O)c1cccc2ccccc12,-9.1,-3.43
Cc1cc(-n2c(N)c(C(N)=O)sc2=S)ccc1Cl,-4.14,-1.1
O=c1c2cc3c(cc2nc(SCc2cccc(F)c2)n1Cc1ccco1)OCO3,-3.76,-0.995
Cc1ccc(S(=O)(=O)N2CCCCCC2)cc1C,1.77,0.548
CCCCSc1nc2c([nH]c3ccccc32)c(=O)n1-c1ccc(F)cc1,-4.96,-1.23
COc1ccc(CNC(=O)CSc2nc3cc(Cl)ccc3s2)cc1,-1.73,-0.516
COc1ccc(OC)c(NC(=O)c2cc3c(=O)n4ccccc4nc3s2)c1,-6.86,-1.95
Cc1ccc(C(=O)Nc2ccc(NC(=O)c3ccc(C(C)(C)C)cc3)cc2)cc1[N+](=O)[O-],-2.5,-0.888
CC(C)c1ccc(NC(=O)C2c3ccccc3C(=O)N(C)C2c2cccs2)cc1 (stereo unspecified),-7.64,-1.9
CN(C)c1ccc(C(=O)N2N=C(c3ccc(Cl)cc3)CC2(O)C(F)(F)F)cc1 (stereo unspecified),-4.5,-1.72
CCCCOc1ccc(C(=O)N2N=C(C)CC2(O)C(F)(F)F)cc1 (stereo unspecified),-6.48,-2.66
O=C(CCCC(=O)Nc1cccc(Cl)c1)Nc1cccc(Cl)c1,-2.22,-0.828
COc1cc(C=NS(=O)(=O)c2cccs2)cc(Br)c1O,-1.94,-0.74
COc1ccc(S(=O)(=O)N2CCN(C(=O)COc3ccc4ccccc4c3)CC2)cc1,-2.15,-0.961
CCN(c1ccccc1C(=O)O)S(=O)(=O)c1cccc2nsnc12,-4.09,-1.22
Cc1ccc(Nc2nc(C)cc(C)c2C(N)=O)cc1,-3.73,-1.66
